# Test results published in the supplement of paper PMC8728848.
# This excerpt belongs to a sample that is enriched for the strongest signals.
# Assays:
# Assay in all cases: glycan array binding signal (z-score within array); higher = stronger binding
# [1] = molecular target: Fuc(a1-3)[Gal(b1-4)]GlcNAc(b1-3)Gal(b1-3)[Fuc(a1-4)]GlcNAc; conditions: glycan notation: IUPAC condensed, linker removed
# In short: (§1)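 Arrays were curated from the Consortium for Functional Glycomics database, 3228 in total, and kept only where the protein sequence was available. Binding is expressed as a within-array Z-score. This score was averaged across arrays of the same protein sequence at different concentrations or buffers and across linkers, and negative values can be read as non-binding.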
# [2] = molecular target: Fuc(a1-3)[Gal(b1-4)]GlcNAc(b1-4)Gal(b1-4)[Fuc(a1-3)]GlcNAc(b1-4)Gal(b1-4)[Fuc(a1-3)]GlcNAc; conditions: glycan notation: IUPAC condensed, linker removed
# In short: as §1
# [3] = molecular target: Gal(a1-6)Glc; conditions: glycan notation: IUPAC condensed, linker removed
# In short: as §1
# [4] = molecular target: Gal(b1-3)Gal(b1-4)GlcNAc; conditions: glycan notation: IUPAC condensed, linker removed
# In short: as §1
# [5] = molecular target: Gal(b1-3)GlcNAc; conditions: glycan notation: IUPAC condensed, linker removed
# In short: as §1
# [6] = molecular target: Gal(b1-3)GlcNAc(b1-2)Man(a1-3)[Gal(b1-3)GlcNAc(b1-2)Man(a1-6)]Man(b1-4)GlcNAc(b1-4)GlcNAc; conditions: glycan notation: IUPAC condensed, linker removed
# In short: as §1
# [7] = molecular target: Gal(b1-3)GlcNAc(b1-3)Gal(b1-4)Glc; conditions: glycan notation: IUPAC condensed, linker removed
# In short: as §1
# [8] = molecular target: Gal(b1-3)[Fuc(a1-4)]GlcNAc; conditions: glycan notation: IUPAC condensed, linker removed
# In short: as §1
# [9] = molecular target: Gal(b1-3)[Fuc(a1-4)]GlcNAc(b1-3)Gal(b1-4)[Fuc(a1-3)]GlcNAc; conditions: glycan notation: IUPAC condensed, linker removed
# In short: as §1
# [10] = molecular target: Gal(b1-4)GlcNAc(b1-3)[Gal(b1-4)GlcNAc(b1-6)]Gal(b1-4)GlcNAc; conditions: glycan notation: IUPAC condensed, linker removed
# In short: as §1
# [11] = molecular target: Gal6S(b1-4)Glc; conditions: glycan notation: IUPAC condensed, linker removed
# In short: as §1
# [12] = molecular target: GlcNAc(b1-3)[GlcNAc(b1-6)]GalNAc; conditions: glycan notation: IUPAC condensed, linker removed
# In short: as §1
# [13] = molecular target: GlcNAc(b1-4)GlcNAc(b1-4)GlcNAc; conditions: glycan notation: IUPAC condensed, linker removed
# In short: as §1
# [14] = molecular target: GlcNAc(b1-4)GlcNAc(b1-4)GlcNAc(b1-4)GlcNAc(b1-4)GlcNAc(b1-4)GlcNAc; conditions: glycan notation: IUPAC condensed, linker removed
# In short: as §1
# [15] = molecular target: Man(a1-2)Man(a1-2)Man(a1-3)Man; conditions: glycan notation: IUPAC condensed, linker removed
# In short: as §1
# [16] = molecular target: Man(a1-2)Man(a1-2)Man(a1-6)[Man(a1-3)]Man; conditions: glycan notation: IUPAC condensed, linker removed
# In short: as §1
# [17] = molecular target: Man(a1-2)Man(a1-3)[Man(a1-2)Man(a1-6)]Man; conditions: glycan notation: IUPAC condensed, linker removed
# In short: as §1
# [18] = molecular target: Man(a1-2)Man(a1-3)[Man(a1-6)]Man(a1-6)[Man(a1-2)Man(a1-3)]Man(b1-4)GlcNAc(b1-4)GlcNAc; conditions: glycan notation: IUPAC condensed, linker removed
# In short: as §1
# [19] = molecular target: Man(a1-2)Man(a1-6)[Man(a1-3)]Man(a1-6)[Man(a1-2)Man(a1-2)Man(a1-3)]Man(b1-4)GlcNAc(b1-4)GlcNAc; conditions: glycan notation: IUPAC condensed, linker removed
# In short: as §1
# [20] = molecular target: Man(a1-3)[Man(a1-6)]Man(a1-6)[Man(a1-2)Man(a1-3)]Man(b1-4)GlcNAc(b1-4)GlcNAc; conditions: glycan notation: IUPAC condensed, linker removed
# In short: as §1
# [21] = molecular target: Neu5Ac(a2-3)Gal; conditions: glycan notation: IUPAC condensed, linker removed
# In short: as §1
# [22] = molecular target: Neu5Ac(a2-3)Gal(b1-3)[Fuc(a1-4)]GlcNAc(b1-3)Gal(b1-4)[Fuc(a1-3)]GlcNAc; conditions: glycan notation: IUPAC condensed, linker removed
# In short: as §1
# [23] = molecular target: Neu5Ac(a2-3)[GalNAc(b1-4)]Gal(b1-4)Glc; conditions: glycan notation: IUPAC condensed, linker removed
# In short: as §1
# [24] = molecular target: Neu5Ac(a2-3)[Neu5Ac(a2-6)]GalNAc; conditions: glycan notation: IUPAC condensed, linker removed
# In short: as §1
# [25] = molecular target: Neu5Ac(a2-8)Neu5Ac(a2-3)[GalNAc(b1-4)]Gal(b1-4)Glc; conditions: glycan notation: IUPAC condensed, linker removed
# In short: as §1
# [26] = molecular target: Neu5Ac(b2-6)Gal(b1-4)GlcNAc; conditions: glycan notation: IUPAC condensed, linker removed
# In short: as §1
# [27] = molecular target: Gal(a1-2)Gal; conditions: glycan notation: IUPAC condensed, linker removed; mutation: F355A
# In short: as §1
# [28] = molecular target: Gal(a1-3)Gal(b1-4)Glc; conditions: glycan notation: IUPAC condensed, linker removed; mutation: F355A
# In short: as §1
# [29] = molecular target: Gal(a1-3)GalNAc; conditions: glycan notation: IUPAC condensed, linker removed; mutation: F355A
# In short: as §1
# [30] = molecular target: Gal(b1-4)GlcNAc(b1-2)Man(a1-3)[Gal(b1-4)GlcNAc(b1-2)Man(a1-6)]Man(b1-4)GlcNAc(b1-4)GlcNAc; conditions: glycan notation: IUPAC condensed, linker removed; mutation: F355A
# In short: as §1
# [31] = molecular target: GalNAc(b1-3)Gal(a1-4)Gal(b1-4)GlcNAc; conditions: glycan notation: IUPAC condensed, linker removed; mutation: F355A
# In short: as §1
# [32] = molecular target: GlcNAc(a1-6)Gal(b1-4)GlcNAc; conditions: glycan notation: IUPAC condensed, linker removed; mutation: F355A
# In short: as §1
# [33] = molecular target: GlcNAc(b1-4)Gal(b1-4)GlcNAc; conditions: glycan notation: IUPAC condensed, linker removed; mutation: F355A
# In short: as §1
# [34] = molecular target: GlcNAc(b1-4)GlcNAc(b1-4)GlcNAc(b1-4)GlcNAc(b1-4)GlcNAc; conditions: glycan notation: IUPAC condensed, linker removed; mutation: F355A
# In short: as §1
# [35] = molecular target: Kdn(a2-3)Gal(b1-4)GlcNAc; conditions: glycan notation: IUPAC condensed, linker removed; mutation: F355A
# In short: as §1
# [36] = molecular target: Man(a1-2)Man(a1-3)[Man(a1-2)Man(a1-6)]Man(a1-6)[Man(a1-2)Man(a1-2)Man(a1-3)]Man; conditions: glycan notation: IUPAC condensed, linker removed; mutation: F355A
# In short: as §1
# [37] = molecular target: Man(a1-3)[Man(a1-6)]Man(a1-6)[Man(a1-3)]Man; conditions: glycan notation: IUPAC condensed, linker removed; mutation: F355A
# In short: as §1
# [38] = molecular target: Man(a1-3)[Man(a1-6)]Man(a1-6)[Man(a1-3)]Man(b1-4)GlcNAc(b1-4)GlcNAc; conditions: glycan notation: IUPAC condensed, linker removed; mutation: F355A
# In short: as §1
# [39] = molecular target: Neu5Ac(a2-6)Gal(b1-4)GlcNAc(b1-2)Man(a1-6)[Gal(b1-4)GlcNAc(b1-2)Man(a1-3)]Man(b1-4)GlcNAc(b1-4)GlcNAc; conditions: glycan notation: IUPAC condensed, linker removed; mutation: F355A
# In short: as §1
# [40] = molecular target: Neu5Gc(a2-3)Gal(b1-4)[Fuc(a1-3)]GlcNAc; conditions: glycan notation: IUPAC condensed, linker removed; mutation: F355A
# In short: as §1
binder,measurement,setting,value
Surfactant Protein D (Human); Neck + Carbohydrate Recognition Domain (NCRD) (Homo sapiens) (protein) MLLFLLSALVLLTQPLGYLEAEMKTYSHRTMPSACTLVMCSSVESGLPGRDRDGREGPRGEKGDPGLPGAAGQAGMPGQAGPVGPKGDNGSVGEPGPKGDTGPSGPPGPPGVPGPAGREGALGKQGNIGPQGKPGPKGEAGPKGEVGAPGMQGSAGARGLAGPKGERGVPGERGVPGNTGAAGSAGAMGPQGSPGARGPPGLKGDKGIPGDKGAKGESGLPDVASLRQQVEALQGQVQHLQAAFSQYKKVELFPNGQSVGEKIFKTAQFVKPFTEAQLLCTQAGGQLASPRSAAENAALQQLVVAKNEAAFLSMTDSKTEGKFTYPTGESLVYSNWAPGEPNDDGGSEDCVEIFTNGKWNDRACGEKRLVVCEF,glycan array binding signal (z-score),[1],-0.257
same,glycan array binding signal (z-score),[2],-0.273
same,glycan array binding signal (z-score),[3],-0.083
same,glycan array binding signal (z-score),[4],-0.274
same,glycan array binding signal (z-score),[5],-0.263
same,glycan array binding signal (z-score),[6],-0.275
same,glycan array binding signal (z-score),[7],-0.271
same,glycan array binding signal (z-score),[8],-0.233
same,glycan array binding signal (z-score),[9],-0.053
same,glycan array binding signal (z-score),[10],-0.29
same,glycan array binding signal (z-score),[11],-0.216
same,glycan array binding signal (z-score),[12],-0.258
same,glycan array binding signal (z-score),[13],-0.24
same,glycan array binding signal (z-score),[14],0.127
same,glycan array binding signal (z-score),[15],6.02
same,glycan array binding signal (z-score),[16],5.46
same,glycan array binding signal (z-score),[17],4.89
same,glycan array binding signal (z-score),[18],6.78
same,glycan array binding signal (z-score),[19],5.33
same,glycan array binding signal (z-score),[20],4.68
same,glycan array binding signal (z-score),[21],-0.243
same,glycan array binding signal (z-score),[22],0.1
same,glycan array binding signal (z-score),[23],-0.277
same,glycan array binding signal (z-score),[24],-0.296
same,glycan array binding signal (z-score),[25],-0.238
same,glycan array binding signal (z-score),[26],-0.288
Surfactant Protein D (Human); Neck + Carbohydrate Recognition Domain (NCRD) (Homo sapiens) (protein) MLLFLLSALVLLTQPLGYLEAEMKTYSHRTMPSACTLVMCSSVESGLPGRDRDGREGPRGEKGDPGLPGAAGQAGMPGQAGPVGPKGDNGSVGEPGPKGDTGPSGPPGPPGVPGPAGREGALGKQGNIGPQGKPGPKGEAGPKGEVGAPGMQGSAGARGLAGPKGERGVPGERGVPGNTGAAGSAGAMGPQGSPGARGPPGLKGDKGIPGDKGAKGESGLPDVASLRQQVEALQGQVQHLQAAFSQYKKVELFPNGQSVGEKIFKTAQFVKPFTEAQLLCTQAGGQLASPRSAAENAALQQLVVAKNEAAFLSMTDSKTEGKFTYPTGESLVYSNWAPGEPNDDGGSEDCVEIFTNGKWNDRACGEKRLVVCEA,glycan array binding signal (z-score),[27],-0.16
same,glycan array binding signal (z-score),[28],-0.099
same,glycan array binding signal (z-score),[29],-0.129
same,glycan array binding signal (z-score),[30],-0.104
same,glycan array binding signal (z-score),[31],-0.138
same,glycan array binding signal (z-score),[32],-0.164
same,glycan array binding signal (z-score),[33],-0.146
same,glycan array binding signal (z-score),[13]; mutation: F355A,-0.155
same,glycan array binding signal (z-score),[34],-0.122
same,glycan array binding signal (z-score),[35],-0.072
same,glycan array binding signal (z-score),[16]; mutation: F355A,2.74
same,glycan array binding signal (z-score),[17]; mutation: F355A,4.68
same,glycan array binding signal (z-score),[36],15
same,glycan array binding signal (z-score),[19]; mutation: F355A,1.59
same,glycan array binding signal (z-score),[20]; mutation: F355A,2.15
same,glycan array binding signal (z-score),[37],5.56
same,glycan array binding signal (z-score),[38],2.12
same,glycan array binding signal (z-score),[39],-0.15
same,glycan array binding signal (z-score),[40],-0.145
